The values below come from the supplement of paper PMC8007513.

Counter-ions that a name gives are not always drawn. ± gives the standard error. Out of some 1,300 compounds screened, about 130 (10%) showed an effect of 50% or more. The list comes from a sample in which strong results are over-represented; it also holds similar structures and randomly drawn compounds.

The subject of the assay is Trichoderma virens ATCC 9645. Nature of the assay: growth yield (OD600) with compound + IPBC relative to untreated control; higher = less growth inhibition. The settings on record: compound concentration: 100 uM, IPBC concentration: 200 ng/ml. The method, boiled down:
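Growth appears as means of duplicate screens, relative to the control containing neither agent. To obtain it, OD600 was read on a BioTek EL800 at 40 h and 72 h. The cultures were 100 μl aliquots in 96-well plates at 30 °C, holding Trichoderma virens ATCC 9645 spores at 15,000 spores ml^−1 in potato dextrose broth, library compounds at 100 μM final, and, in some wells, a biocide at 200 ng ml^−1.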

With `CC(c1cc2ccccc2s1)N(O)C(N)=O` (stereo not given) [Zileuton] + CCCCNC(=O)OCC#CI [3-iodo-2-propynyl butylcarbamate (IPBC)], the growth yield runs as follows: (40 h) 89.1 ± 3.3%; (72 h) 90.8 ± 2.1%.
The corresponding values for `NCCCCCC(=O)O` [Aminocaproic acid] + CCCCNC(=O)OCC#CI [3-iodo-2-propynyl butylcarbamate (IPBC)] are 103 ± 13% and 98.9 ± 6.8%.
For `Nc1ncnc2c1ncn2C1OC(COP(=O)(O)O)C(O)C1O` (stereo not given) [Adenosine 5'-monophosphate monohydrate] + CCCCNC(=O)OCC#CI [3-iodo-2-propynyl butylcarbamate (IPBC)], in that order: 79.4 ± 1.3% and 91.2 ± 1.1%.
As to `CC(C)(C)NC(=O)[C@@H]1CN(Cc2cccnc2)CCN1C[C@@H](O)C[C@@H](Cc1ccccc1)C(=O)N[C@H]1c2ccccc2C[C@H]1O` [Indinavir sulfate] + CCCCNC(=O)OCC#CI [3-iodo-2-propynyl butylcarbamate (IPBC)], the growth yield is 88.5 ± 3.3% (40 h) and 89.78 ± 0.84% (72 h).
For `Cc1nnc(NS(=O)(=O)c2ccc(N)cc2)s1` [Sulfamethizole] + CCCCNC(=O)OCC#CI [3-iodo-2-propynyl butylcarbamate (IPBC)], in that order: 93.7 ± 8.9% and 97.3 ± 7.1%.
For the compound `Cc1cc(/C=C/c2ccc3cc(N(C)C)ccc3[n+]2C)c(C)n1-c1ccccc1` [Pyrvinium pamoate] + CCCCNC(=O)OCC#CI [3-iodo-2-propynyl butylcarbamate (IPBC)], the growth yield by setting is: (40 h) 111 ± 4.5%; (72 h) 111 ± 3.1%.
Consider `C[N+]1(C)CCCC(OC(=O)C(O)(c2ccccc2)c2ccccc2)C1` (stereo not given) [Mepenzolate bromide] + CCCCNC(=O)OCC#CI [3-iodo-2-propynyl butylcarbamate (IPBC)], for which the growth yield is, setting by setting: (40 h) 83.2%; (72 h) 85.7 ± 0.94%.
The corresponding values for `C=CCSCC1Nc2cc(Cl)c(S(N)(=O)=O)cc2S(=O)(=O)N1` (stereo not given) [Althiazide] + CCCCNC(=O)OCC#CI [3-iodo-2-propynyl butylcarbamate (IPBC)] are 98.16 ± 0.32% and 96.7 ± 0.21%.
With `CC=CC(=O)N(CC)c1ccccc1C` [Crotamiton] + CCCCNC(=O)OCC#CI [3-iodo-2-propynyl butylcarbamate (IPBC)], the growth yield (40 h) was 98.8 ± 5.1% and the growth yield (72 h) was found to be 102 ± 2.2%.
For `CCN1CCC[C@H]1CNC(=O)c1c(OC)ccc(Br)c1OC` [Remoxipride Hydrochloride] + CCCCNC(=O)OCC#CI [3-iodo-2-propynyl butylcarbamate (IPBC)], in that order: 101 ± 3.5% and 99 ± 1.5%.
For `C=CCOC(Cn1ccnc1)c1ccc(Cl)cc1Cl` (stereo not given) [Enilconazole] + CCCCNC(=O)OCC#CI [3-iodo-2-propynyl butylcarbamate (IPBC)], in that order: 3.34 ± 0.16% and 2.94 ± 0.21%.
For `Clc1ccc(COC(Cn2ccnc2)c2ccc(Cl)cc2Cl)c(Cl)c1` (stereo not given) [Miconazole] + CCCCNC(=O)OCC#CI [3-iodo-2-propynyl butylcarbamate (IPBC)], in that order: 2.8591 ± 3.6e-15% and 2.41 ± 0.1%.
In the case of `Clc1ccc(CCC(Cn2ccnc2)Sc2c(Cl)cccc2Cl)cc1` (stereo not given) [Butoconazole nitrate] + CCCCNC(=O)OCC#CI [3-iodo-2-propynyl butylcarbamate (IPBC)], the growth yield stood at 3.18% (40 h) and 2.62 ± 0.1% (72 h).
With `Clc1ccc(CO/N=C(\Cn2ccnc2)c2ccc(Cl)cc2Cl)c(Cl)c1` [Oxiconazole Nitrate] + CCCCNC(=O)OCC#CI [3-iodo-2-propynyl butylcarbamate (IPBC)], the growth yield was determined as 3.49 ± 0.32% (40 h) and 2.1 ± 0.21% (72 h).
For `CC(=O)NCCCS(=O)(=O)O` [Acamprosate calcium] + CCCCNC(=O)OCC#CI [3-iodo-2-propynyl butylcarbamate (IPBC)], in that order: 102.9 ± 0.32% and 94.3 ± 2.4%.
On to `CCCCC(=O)O[C@H]1CC[C@H]2[C@@H]3CCc4cc(O)ccc4[C@H]3CC[C@]12C` [Estradiol Valerate] + CCCCNC(=O)OCC#CI [3-iodo-2-propynyl butylcarbamate (IPBC)], for which the growth yield turned out to be 92.29 ± 0.48% (40 h) and 92.2 ± 2.4% (72 h).
With `O=C1O[C@H]([C@@H](O)CO)C(O)=C1O` [Ascorbic acid] + CCCCNC(=O)OCC#CI [3-iodo-2-propynyl butylcarbamate (IPBC)], the growth yield runs as follows: (40 h) 92.1 ± 0.95%; (72 h) 96.28 ± 0.63%.
For `CN[C@@H]1[C@@H](O)[C@@H](O[C@@H]2[C@@H](O)[C@H](O[C@H]3OC(CN)=CC[C@H]3N)[C@@H](N)C[C@H]2N)OC[C@]1(C)O` [Sisomicin sulfate] + CCCCNC(=O)OCC#CI [3-iodo-2-propynyl butylcarbamate (IPBC)], in that order: 85.6 ± 3.6% and 91.9 ± 3.6%.
Regarding `Cc1ccccc1OCC(O)CO` (stereo not given) [Mephenesin] + CCCCNC(=O)OCC#CI [3-iodo-2-propynyl butylcarbamate (IPBC)], the growth yield by setting is: (40 h) 93.7 ± 2.9%; (72 h) 99 ± 0.63%.
Regarding `CNCC(O)c1ccc(O)cc1` (racemic) [(+,-)-Synephrine] + CCCCNC(=O)OCC#CI [3-iodo-2-propynyl butylcarbamate (IPBC)], the growth yield reads like this: (40 h) 81.3 ± 3.8%; (72 h) 93.8 ± 6.3%.
The corresponding values for `NC(=O)C[S+]([O-])C(c1ccccc1)c1ccccc1` (stereo not given) [Modafinil] + CCCCNC(=O)OCC#CI [3-iodo-2-propynyl butylcarbamate (IPBC)] are 82 ± 3.5% and 93.5 ± 2.9%.
`C[C@]12C=CC(=O)C=C1CC[C@@H]1[C@@H]2C(=O)C[C@@]2(C)[C@H]1CC[C@]2(O)C(=O)CO` [Prednisone] + CCCCNC(=O)OCC#CI [3-iodo-2-propynyl butylcarbamate (IPBC)]: the growth yield stood at 90.9 ± 1.9% (40 h) and 91.5 ± 1.3% (72 h).
As to `CCCC(C)C1(CC)C(=O)NC(=O)NC1=O` (stereo not given) [Pentobarbital] + CCCCNC(=O)OCC#CI [3-iodo-2-propynyl butylcarbamate (IPBC)], the growth yield reads like this: (40 h) 87.4 ± 2.9%; (72 h) 94.2 ± 2.7%.
For `C/C=C(/C(=C/C)c1ccc(O)cc1)c1ccc(O)cc1` [Dienestrol] + CCCCNC(=O)OCC#CI [3-iodo-2-propynyl butylcarbamate (IPBC)], in that order: 94.8 ± 3.3% and 93.8 ± 2.3%.
On to `CCC(C)(CN(C)C)OC(=O)c1ccccc1` (stereo not given) [Amyleine hydrochloride] + CCCCNC(=O)OCC#CI [3-iodo-2-propynyl butylcarbamate (IPBC)], for which the growth yield (40 h) amounted to 88 ± 1.3% and the growth yield (72 h) is 92 ± 2%.
For `COc1ccc(Cl)cc1C(=O)NCCc1ccc(S(=O)(=O)NC(=O)NC2CCCCC2)cc1` [Glibenclamide] + CCCCNC(=O)OCC#CI [3-iodo-2-propynyl butylcarbamate (IPBC)], in that order: 101 ± 6.8% and 108 ± 5.5%.
As for `Clc1ccc(C(Cn2ccnc2)OCc2csc3c(Cl)cccc23)c(Cl)c1` (stereo not given) [Sertaconazole nitrate] + CCCCNC(=O)OCC#CI [3-iodo-2-propynyl butylcarbamate (IPBC)], the growth yield (40 h) came out at 3.97 ± 0.16% and the growth yield (72 h) came to 3.57 ± 0.42%.
Turning to `CCOc1ccc2c(c1)C(C)=CC(C)(C)N2` [Ethoxyquin] + CCCCNC(=O)OCC#CI [3-iodo-2-propynyl butylcarbamate (IPBC)], the growth yield (40 h) stood at 98.3 ± 17% and the growth yield (72 h) worked out at 98.9 ± 12%.
As for `CCc1c(C)[nH]c2c1C(=O)C(CN1CCOCC1)CC2` (stereo not given) [Molindone hydrochloride] + CCCCNC(=O)OCC#CI [3-iodo-2-propynyl butylcarbamate (IPBC)], the growth yield was 102 ± 13% (40 h) and 101 ± 8.9% (72 h).
The corresponding values for `CO[C@@H]1[C@@H](OC(N)=O)[C@@H](O)[C@H](Oc2ccc3c(O)c(NC(=O)c4ccc(O)c(CC=C(C)C)c4)c(=O)oc3c2C)OC1(C)C` [Novobiocin sodium salt] + CCCCNC(=O)OCC#CI [3-iodo-2-propynyl butylcarbamate (IPBC)] are 91.7 ± 12% and 115 ± 14%.
For `c1ccc(-c2ccc(C(c3ccccc3)n3ccnc3)cc2)cc1` (stereo not given) [Bifonazole] + CCCCNC(=O)OCC#CI [3-iodo-2-propynyl butylcarbamate (IPBC)], in that order: 4.92 ± 0.16% and 3.25 ± 0.1%.
`N#Cc1ccc(C(c2ccc(C#N)cc2)n2cncn2)cc1` [Letrozole] + CCCCNC(=O)OCC#CI [3-iodo-2-propynyl butylcarbamate (IPBC)]: the growth yield (40 h) amounted to 98.6 ± 8.1% and the growth yield (72 h) amounted to 98.5 ± 1.6%.
Regarding `O=C(C1CCCCC1)N1CC(=O)N2CCc3ccccc3C2C1` (stereo not given) [Praziquantel] + CCCCNC(=O)OCC#CI [3-iodo-2-propynyl butylcarbamate (IPBC)], the growth yield turned out to be 71 ± 7.5% (40 h) and 87.3 ± 3.8% (72 h).
For `O=[N+]([O-])O[C@H]1CO[C@H]2[C@@H]1OC[C@H]2O[N+](=O)[O-]` [Isosorbide dinitrate] + CCCCNC(=O)OCC#CI [3-iodo-2-propynyl butylcarbamate (IPBC)], the growth yield is 90.9 ± 7.6% (40 h) and 94.4 ± 5.7% (72 h).
For `NS(=O)(=O)c1cc2c(cc1Cl)NC(C(Cl)Cl)NS2(=O)=O` (stereo not given) [Trichlormethiazide] + CCCCNC(=O)OCC#CI [3-iodo-2-propynyl butylcarbamate (IPBC)], in that order: 97.5 ± 16% and 97.3 ± 12%.
As for `C[C@@H]1CN([C@H]2CC[C@](C#N)(c3ccc(F)cc3)CC2)CC[C@]1(C(=O)O)c1ccccc1` [Levocabastine hydrochloride] + CCCCNC(=O)OCC#CI [3-iodo-2-propynyl butylcarbamate (IPBC)], the growth yield came to 118 ± 11% (40 h) and 111 ± 7.3% (72 h).
Turning to `CC(C)OC(=O)CCC/C=C\C[C@@H]1[C@@H](CC[C@@H](O)CCc2ccccc2)[C@H](O)C[C@@H]1O` [Latanoprost] + CCCCNC(=O)OCC#CI [3-iodo-2-propynyl butylcarbamate (IPBC)], the growth yield (40 h) was found to be 90.5 ± 1.9% and the growth yield (72 h) worked out at 93 ± 3.9%.
For `CC(=O)CC(c1ccccc1)c1c(O)c2ccccc2oc1=O` (stereo not given) [Warfarin] + CCCCNC(=O)OCC#CI [3-iodo-2-propynyl butylcarbamate (IPBC)], in that order: 88.5 ± 2.1% and 93.03 ± 0.1%.
The corresponding values for `O=c1oc2ccccc2c(O)c1Cc1c(O)c2ccccc2oc1=O` [Dicumarol] + CCCCNC(=O)OCC#CI [3-iodo-2-propynyl butylcarbamate (IPBC)] are 92.3 ± 6.5% and 93.2 ± 3%.
Consider `CCc1oc2ccccc2c1C(=O)c1cc(Br)c(O)c(Br)c1` [Benzbromarone] + CCCCNC(=O)OCC#CI [3-iodo-2-propynyl butylcarbamate (IPBC)], for which the growth yield was 43.68 ± 0.16% (40 h) and 99.3 ± 8.1% (72 h).
